# Assay results as given in article PMC5540273 (PLoS ONE, 2017).
# Columns and labels:
# JNK2 = system: T1, JNK2
# T1 construct: gene MAPK9
# JNK3 = system: T2, JNK3
# T2 construct: gene MAPK10
# [1] = system: JAK2(JH1domain-catalytic)
# LOK = system: T3, LOK
# T3 construct: gene STK10
# MEK4 = system: T4, MEK4
# T4 construct: gene MAP2K4
# LZK = system: T5, LZK
# T5 construct: gene MAP3K13
# MEK2 = system: T6, MEK2
# T6 construct: gene MAP2K2
# [2] = system: JAK3(JH1domain-catalytic)
# 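Note: kd values determined as follow-up on hits from a single-replicate KINOMEscan panel screen.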
compound,measurement,setting,value
O=c1cc(N2CCOCC2)nc2n(Cc3ccccc3F)ccn12 [GSK2297428],Kd,MARK1,> 10000 nM
Nc1nccc(-c2c(-c3ccc(F)cc3)ncn2C2CCN(Cc3ccccc3)CC2)n1 [SB-219980],Kd,JNK2,43 nM
same,Kd,JNK3,31 nM
COc1ccc2cc(-c3nc(-c4ccccc4C(C)C)[nH]c3-c3ccncc3)ccc2c1 [SB-660566],Kd,[1],> 10000 nM
CS(=O)(=O)Cc1ccc(Nc2nccc(-c3c(-c4cccc(NC(=O)C5CCCCC5)c4)nn4ncccc34)n2)cc1 [GSK350559],Kd,KIT,110 nM
same,Kd,LOK,360 nM
Cc1ccccc1Cn1ccn2c(=O)cc(N3CCOCC3)nc12 [GSK2269905],Kd,MARK1,> 10000 nM
same,Kd,MARK4,> 10000 nM
Cc1ccc(NC(=O)Nc2ccc(Cl)c(C(F)(F)F)c2)cc1-c1ccc(C(=O)Nc2ccncc2)cc1 [GSK1398470],Kd,KIT,560 nM
COc1ccc(Nc2nccc(N3CCC(NC(=O)C(C)c4ccc(Cl)cc4)CC3)n2)cc1 (centres unmarked) [GSK1379812],Kd,LATS2,> 10000 nM
O=C(Nc1n[nH]c2nc(-c3cccs3)c(Br)cc12)C1CC1 [SB-735297],Kd,MEK4,> 10000 nM
Cc1ccc(NC(=O)Nc2ccccc2F)cc1-c1ccc(C(=O)Nc2ccncc2)cc1 [GSK1398477],Kd,KIT,450 nM
CNC(=O)c1ccc(C)c(-n2c(C)cc(OCc3ccc(F)cc3F)c(Br)c2=O)c1,Kd,JNK2,> 10000 nM
same,Kd,JNK3,> 10000 nM
Fc1ccc(-c2nc3n(c2-c2ccncc2)CCS3)cc1 [GI98581],Kd,JNK2,270 nM
same,Kd,JNK3,57 nM
Fc1ccc(-c2nn3cccc(F)c3c2-c2ccncc2)cc1 [GW475620],Kd,JNK2,230 nM
same,Kd,JNK3,58 nM
Cc1ccc(NC(=O)Nc2ccccc2)cc1-c1ccc(C(=O)Nc2ccncc2)cc1 [GSK1398471],Kd,KIT,140 nM
CCn1c(-c2c(N)noc2C)nc2cnccc21 [SB-737856],Kd,LIMK2,> 10000 nM
CNCc1ccc2nc(NC(=O)c3ccc(C(C)(C)C)cc3)cn2c1,Kd,MAP3K15,3800 nM
c1ccc(-c2ccnc3[nH]ccc23)cc1 [SB-693578],Kd,MARK1,> 10000 nM
Cc1c(Cn2c(C)c(C)n3c(=O)cc(N4CCOCC4)nc23)cccc1C(F)(F)F [GSK2328680],Kd,LATS1,> 10000 nM
Cc1ccc(NC(=O)Nc2ccc(Cl)cc2)cc1-c1ccc(C(=O)Nc2ccncc2)cc1 [GSK1398472],Kd,KIT,140 nM
COc1cccc(NC(=O)Nc2ccc(C)c(-c3ccc(C(=O)Nc4ccncc4)cc3)c2)c1 [GSK1398474],Kd,KIT,73 nM
same,Kd,LYN,4400 nM
same,Kd,MAK,> 10000 nM
same,Kd,MARK1,> 10000 nM
Cn1cncc1C(=O)NC1CCN(c2ccnc(Nc3ccc(F)cc3)n2)C1 (centres unmarked) [GSK1379717],Kd,[1],1500 nM
CC(=O)c1c(C)c2cnc(Nc3ccc(N4CCNCC4)cn3)nc2n(C2CCCC2)c1=O,Kd,LIMK2,> 10000 nM
same,Kd,LZK,> 10000 nM
Cc1ccc(NC(=O)c2ccc(Cl)cc2)cc1-c1ccc(C(=O)Nc2ccncc2)cc1 [GSK1398467],Kd,KIT,170 nM
same,Kd,LRRK2,> 10000 nM
same,Kd,MARK2,> 10000 nM
CCc1ccc(-c2ccc3c(c2)-c2n[nH]cc2S(=O)(=O)N3C)cc1,Kd,MEK2,> 10000 nM
Nc1cccc(-c2ccc3c(N)n[nH]c3c2)n1 [GSK2192730],Kd,[1],> 10000 nM
COc1cccc(C2=C(Nc3cc(Cl)c(O)c(Cl)c3)C(=O)NC2=O)c1 [SB-390767],Kd,[2],120 nM
same,Kd,LTK,> 10000 nM
CCCCc1nn2ncccc2c1-c1ccnc(NC2CC2)n1 [GW684374],Kd,JNK2,1300 nM
same,Kd,JNK3,740 nM
Fc1ccc(-c2nc[nH]c2-c2ccncc2)cc1 [SB-217360],Kd,JNK2,85 nM
same,Kd,JNK3,11 nM
COc1ccc(-c2coc3ccc(-c4nnc(C)o4)cc23)cc1,Kd,MARK1,> 10000 nM
same,Kd,MARK4,> 10000 nM
COc1ccc(Nc2nccc(N3CCC(NC(=O)c4cc5ccccc5s4)C3)n2)cc1 (centres unmarked) [GSK1379738],Kd,[1],1800 nM
same,Kd,MAK,> 10000 nM
Cc1cnc(N)c(/C=C/c2cncc(C(=O)NCCc3ccc(Cl)cc3Cl)c2)c1.Cl [GSK190937],Kd,KIT,150 nM
